Source: PubChem BioAssay AID485341 (National Center for Advancing Translational Sciences (NCATS), 2010)
About 1,700 (0.52%) of roughly 330,000 compounds were called active. The entries come from a sample that favours actives as a whole. Values without a mark were called inactive. Calls come from the whole dose curve; as a rule, active = well fitted inhibition curve with a large enough effect; inconclusive = small, poorly fitted or top-dose-only effect; inactive = no such curve, though single readings can be large or run the other way.

These compounds were tested against Beta-lactamase (Escherichia coli (strain K12)) (UniProt P00811) (assay: qHTS Inhibitors of AmpC Beta-Lactamase (assay without detergent)). Details: AmpC nitrocefin hydrolysis, absorbance 480 nm, 0.0001% Triton; series mostly up to 57.1 µM; activity change, negative = inhibition: at the top concentration.
Chain of Beta-lactamase (Escherichia coli (strain K12)) (P00811 whole entry, looked up): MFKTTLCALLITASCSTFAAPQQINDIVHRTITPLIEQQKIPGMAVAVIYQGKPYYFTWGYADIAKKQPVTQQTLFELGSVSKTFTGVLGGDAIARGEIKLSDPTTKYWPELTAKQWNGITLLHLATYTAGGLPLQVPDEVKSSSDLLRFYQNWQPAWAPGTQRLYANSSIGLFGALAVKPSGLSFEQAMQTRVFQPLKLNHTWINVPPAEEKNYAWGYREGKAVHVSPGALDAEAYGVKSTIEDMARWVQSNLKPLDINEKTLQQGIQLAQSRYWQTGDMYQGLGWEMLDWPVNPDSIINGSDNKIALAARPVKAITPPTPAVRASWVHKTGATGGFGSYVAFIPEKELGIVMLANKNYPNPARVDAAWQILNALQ
Method in brief: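 20 mM phosphate pH 7.0 + 0.01% (detergent screen) or 0.0001% Triton X-100; 5.3 nM AmpC reagent; cpd preinc 15 min RT; nitrocefin (800 uM stock) to start; A480 q20 s × 4 min; Activity was normalised to no-enzyme and no-compound control wells.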
Note: nearly all actives have a fitted effect of over 20% in size.
Potency is the fitted concentration of half-maximal effect.
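Throughout, for activity change, negative = inhibition: plate controls were no compound for no effect and no enzyme for full effect.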

Structure (SMILES)	activity change, negative = inhibition	Potency
Cn1c(=NC(=O)c2ccc3c(c2)OCCO3)sc2cc(S(C)(=O)=O)ccc21	-16.1%	–
Cc1ccc(S(=O)(=O)N(CC(=O)NCc2ccco2)c2ccccc2C)cc1	-17%	–
O=C1c2ccccc2NC(c2ccccn2)N1NS(=O)(=O)c1ccccc1 (centres undefined)	-11.1%	–
Nn1c(Cc2cccc3ccccc23)nnc1SCC(=O)N1CC(=O)Nc2ccccc21	13.7%	–
CCOc1ccc(-n2cnc3c(=O)[nH]c(N)nc32)cc1	-18.8%	–
Cc1cccc(N2C(=O)SC(SC(=Nc3ccccc3)Nc3ccccc3)C2=O)c1 (centres undefined)	-30.1%	–
Cc1cc(C(=O)COC(=O)C2CC2)c(C)n1-c1ccc(F)cc1	-17.5% [at 11.4 µM]	–
CNC(=S)N/N=C/c1cn(Cc2ccc(C)cc2)c2ccccc12	-7.01%	–
Cc1ccc(NS(=O)(=O)c2ccc(C(C)(C)C)cc2)cn1	-22.9%	–
COc1cccc(/C=N/NC(=O)c2[nH]nc3c2CCc2ccccc2-3)c1O	–	5.62 µM (active)
O=C(CCCn1c(=O)oc2ccccc21)Nc1cccnc1	-14.5%	–
O=C(NCCc1csc(-c2ccccc2)n1)c1ccccc1F	-2.06%	–
CN(C)CCN(Cc1ccccc1)S(=O)(=O)c1csc(C(N)=O)c1	-8.05%	–
CCC[C@H]1CCCC/C=C\CCCC(=O)OCCN1C(=O)OC(C)(C)C	78.3%	–
COC(=O)c1ccc(/C=N/N2C(C)CCCC2C)cc1 (centres undefined)	-6.66%	–
CCOC1CS(=O)(=O)CC1OCC (centres undefined)	-17.7%	–
Cc1cc2ccccn2c1C(=O)c1cccc(F)c1	-22.5%	–
Cc1ccc(C(=O)N/C(=C\c2ccco2)C(=O)NC2CCS(=O)(=O)C2)cc1 (centres undefined)	-10.6%	–
CN(C)c1ccc(C(CNC(=O)c2ccc(F)cc2)c2c[nH]c3ccccc23)cc1 (centres undefined)	–	14.1 µM (active)
Cc1nn(Cc2ccc(F)cc2)c(C)c1NC(=O)c1cccnc1Cl	-7.61%	–
COC(=O)CSc1snnc1-c1ccc(Cl)c(Cl)c1	-0.324%	–
Cc1cc(C(=O)N/N=C/c2ccc(O)c([N+](=O)[O-])c2)c(C)n1-c1ccc(F)cc1	–	17.8 µM (active)
Cc1cc(=O)[nH]c(SCc2cc(Cl)ccc2OC(F)F)n1	-25.2%	–
CCCNS(=O)(=O)c1ccc(CCC(=O)N2CCCC2)cc1	-3.42%	–
CCCCn1c(SCC(=O)N2CCCC2=O)nc2cc(S(N)(=O)=O)ccc21	6.34%	–

Structure (SMILES)	activity change, negative = inhibition	Potency
Cc1cc(C)c(OCCN2CC(C)OC(C)C2)c(Br)c1 (centres undefined)	64.9%	–
COC(=O)c1c(NC(=O)c2ccc(S(=O)(=O)N3CCOCC3)cc2)sc2c1CCN(C(C)C)C2	150%	–
Cn1c(-c2ccc(F)cc2)cnc1SCC(=O)NCc1ccco1	3.42%	–
COc1ccc(-n2c(SCC(=O)NCc3ccco3)nnc2-c2c[nH]c3ccccc23)cc1	–	3.55 µM (active)
CC[C@]12c3[nH]c4ccc(Cl)cc4c3CCN1C(=O)[C@@H](CC(=O)NCCN1CCOCC1)C[C@@H]2C(=O)N1CCN(C(=O)C2CC2)CC1	252%	–
O=C1CSC(=S)N1/N=C/c1ccc(O)c([N+](=O)[O-])c1	-44.4%	–
Cc1nn(CC(=O)NCC2CCCO2)c(=O)c2cc3ccccc3n12 (centres undefined)	-8.11%	–
C=CCC1=C/C(=C\c2c(N)n3nc(CC(=O)N4CCOCC4)sc3nc2=O)C=C(OC)C1=O	26.6%	–
N/C(=N\S(=O)(=O)c1ccc(Cl)cc1)N1CCOCC1	5.56%	–
NS(=O)(=O)c1ccc(CNC(=O)c2cccc(Oc3ccccc3)c2)cc1	-18.7%	–
COc1ccc(C(=O)NCC2CCCN2S(=O)(=O)c2cccs2)cc1OC (centres undefined)	2.01%	–
Nc1c(N(CCCO)C(=O)C2CCCC2)c(=O)[nH]c(=O)n1Cc1ccccc1	-5.31%	–
COc1ccc(C(C#N)Nc2ccccc2C)cc1 (centres undefined)	12.4%	–
O=C(Nc1ccc(S(=O)(=O)N2CCc3ccccc3C2)cc1)c1ccccc1	-26.2%	–
Cn1cc(C(=O)NCc2ccccc2F)cn1	-13.3%	–
CCOC(CNC(=O)C(=O)NCC(c1ccco1)N1CCN(c2ccc(OC)cc2)CC1)OCC (centres undefined)	66.9%	–
Cc1cc(C)c(-c2csc(NC(=O)CCCc3nc4ccccc4c(=O)[nH]3)n2)c(C)c1	–	35.5 µM (active)
Cn1cccc1/C=C1\SC(=S)N(NC(=O)c2ccc(Cl)cc2)C1=O	-37.8%	–
Cc1ccc(C(=O)Oc2coc(CSc3nnc(NC(=O)c4cccs4)s3)cc2=O)cc1C	–	7.08 µM (active)
Cc1cc(NC(=O)C(C)N2C(=O)c3ccccc3S2(=O)=O)no1 (centres undefined)	–	25.1 µM (active)
CCOC(=O)N1CCC(NC(=O)Cn2cc3c(n2)CCCCC3)CC1	–	35.5 µM (active)
CC(C)CC1(C)NC(=O)N(CC(=O)Nc2ccc3c(c2)OCCO3)C1=O (centres undefined)	-18.8%	–
Nc1nc2n(n1)C(c1ccco1)CC(c1ccc(Cl)c(Cl)c1)N2 (centres undefined)	82.4%	–
O=C(O)CCCN1C(=O)c2ccccc2Sc2ncccc21	-23.4%	–
